# In PubChem BioAssay (EPA / NIEHS):
# The source made the active and inactive calls. How the source made its calls: active means hit-call score of the fitted dose curve at least 0.9, where 1 is the maximum; inactive means score below 0.9.
# Test system: not listed separately
# Test: ATG_Ets_CIS: Attagene CIS-FACTORIAL HepG2 Assay for human Erythroblast Transformation Specific (ETS) (AID 2282941)
# Conditions: HepG2 ETS cis-reporter transcription, actives raise or lower the signal
# Outline: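 Bidirectional fit versus DMSO of reporter mRNA signal, detected by RT-PCR and capillary electrophoresis in HepG2 cells transiently transfected with cis-element reporters and dosed 24 h.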
row,SMILES,outcome
1,C=C(C)C(=O)OCCO,inactive
2,C1=Cc2ccccc2C1,inactive
3,CCOC(=O)CC,inactive
4,CCC(=O)Oc1ccc(/C(CC)=C(\CC)c2ccc(OC(=O)CC)cc2)cc1,inactive
5,CO[Si](CCC1CCC2OC2C1)(OC)OC (stereo unspecified),inactive
6,CCCCCC/C=C\CCCCCCCC(=O)O,inactive
7,Cc1cc(=O)n(-c2ccccc2)n1C,inactive
8,FC(F)(F)C(=NOCC1OCCO1)c1ccc(Cl)cc1,inactive
9,CCOC(=O)N1CCC(=C2c3ccc(Cl)cc3CCc3cccnc32)CC1,inactive
10,COc1cc(C)ccc1C(C)C,inactive
11,CCCCCCCOC(=O)CCC,inactive
12,Cc1ccc(C(C)c2ccc(C)c(C)c2)cc1C,inactive
13,O=C(/C=C/C=C/c1ccc2c(c1)OCO2)N1CCCCC1,inactive
14,CC(=O)[C@@]1(O)CC[C@H]2[C@@H]3C[C@H](C)C4=CC(=O)C=C[C@]4(C)[C@@]3(F)[C@@H](O)C[C@@]21C,inactive
15,CC(C)CC(O)Cc1ccccc1 (stereo unspecified),inactive
16,CCCCOCCOC(=O)COc1nc(Cl)c(Cl)cc1Cl,inactive
17,COC(=O)/C=C\C(=O)O,inactive

row,SMILES,outcome
1,C=C[Si](OC(C)=O)(OC(C)=O)OC(C)=O,inactive
2,Cc1c(C)c([N+](=O)[O-])c(C(C)(C)C)c([N+](=O)[O-])c1C,inactive
3,O=[N+]([O-])C1(Br)COCOC1,inactive
4,CC(C)=CC1CC(C)CCO1 (stereo unspecified),inactive
5,Nc1ccc(-c2ccc(F)cc2)cc1,inactive
6,FC(F)=C(F)OC(F)(F)C(F)(F)C(F)(F)F,inactive
7,CCCOC(=O)CCCCC(=O)OCCC,inactive
8,OCCN(CCO)c1ccccc1,inactive
9,O=C(O)c1cc(Cl)cc([N+](=O)[O-])c1Cl,inactive
10,CCc1nccnc1C,inactive
11,CC(=O)Nc1ccc2c(c1)Cc1cc(NC(C)=O)ccc1-2,inactive
12,OCCCS,inactive
13,Cc1ccc([N+](=O)[O-])cc1S(=O)(=O)O,inactive
14,COC(=O)c1cc(Cl)ccc1[N+](=O)[O-],inactive
15,Cc1oncc1C(=O)Nc1ccc(C(F)(F)F)cc1,inactive
16,CC(C)c1ccc2cc(C(C)C)ccc2c1,inactive

# Target: Hepatocyte nuclear factor 3-beta (Homo sapiens) (UniProt Q9Y261)
# Sequence (Q9Y261 whole entry, looked up): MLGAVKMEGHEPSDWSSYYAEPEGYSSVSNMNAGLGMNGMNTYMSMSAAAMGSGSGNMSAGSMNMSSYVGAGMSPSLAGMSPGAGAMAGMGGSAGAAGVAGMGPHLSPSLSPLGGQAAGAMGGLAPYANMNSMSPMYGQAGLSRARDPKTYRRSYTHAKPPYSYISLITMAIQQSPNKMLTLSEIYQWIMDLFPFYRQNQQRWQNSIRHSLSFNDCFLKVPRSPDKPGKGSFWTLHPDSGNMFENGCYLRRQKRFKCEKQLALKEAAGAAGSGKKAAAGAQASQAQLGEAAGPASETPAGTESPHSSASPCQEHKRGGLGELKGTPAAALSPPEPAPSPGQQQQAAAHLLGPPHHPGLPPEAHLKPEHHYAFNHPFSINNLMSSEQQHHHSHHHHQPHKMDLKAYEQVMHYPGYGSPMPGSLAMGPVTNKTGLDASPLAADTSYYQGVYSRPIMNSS
# Test: ATG_FoxA2_CIS: Attagene CIS-FACTORIAL HepG2 Assay for human Forkhead box A2 (FOXA2) (AID 2282942)
# Conditions: HepG2 cis-reporter transcription factor activity, 24 h; actives raise or lower the signal
# Outline: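 Reporter transcript induction is measured by fluorescence after capillary electrophoresis of RT-PCR products from HepG2 cells exposed 24 h. Cis-regulated reporter units report endogenous factor activity; curves fitted both directions against DMSO.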
row,SMILES,outcome
1,C=C(C)C(=O)OCCO,inactive
2,C1=Cc2ccccc2C1,inactive
3,CCOC(=O)CC,inactive
4,CCC(=O)Oc1ccc(/C(CC)=C(\CC)c2ccc(OC(=O)CC)cc2)cc1,inactive
5,CO[Si](CCC1CCC2OC2C1)(OC)OC (stereo unspecified),inactive
6,Cc1cc(=O)n(-c2ccccc2)n1C,inactive
7,FC(F)(F)C(=NOCC1OCCO1)c1ccc(Cl)cc1,inactive
8,CCOC(=O)N1CCC(=C2c3ccc(Cl)cc3CCc3cccnc32)CC1,inactive
9,CCCCCCCOC(=O)CCC,inactive
10,CC(C)=CCC[C@H](C)CCO,inactive
11,O=C1CCCCCCCCCCC(=O)OCCO1,inactive
12,COCC(C)N (stereo unspecified),inactive
13,CC(=O)[C@@]1(O)CC[C@H]2[C@@H]3C[C@H](C)C4=CC(=O)C=C[C@]4(C)[C@@]3(F)[C@@H](O)C[C@@]21C,inactive
14,CC(C)CC(O)Cc1ccccc1 (stereo unspecified),inactive
15,COC(=O)/C=C\C(=O)O,inactive
16,C=C[Si](OC(C)=O)(OC(C)=O)OC(C)=O,inactive
17,Cc1c(C)c([N+](=O)[O-])c(C(C)(C)C)c([N+](=O)[O-])c1C,inactive

row,SMILES,outcome
1,O=[N+]([O-])C1(Br)COCOC1,inactive
2,CC(C)=CC1CC(C)CCO1 (stereo unspecified),inactive
3,Nc1ccc(-c2ccc(F)cc2)cc1,inactive
4,FC(F)=C(F)OC(F)(F)C(F)(F)C(F)(F)F,inactive
5,CCCOC(=O)CCCCC(=O)OCCC,inactive
6,OCCN(CCO)c1ccccc1,inactive
7,CCCCC(CC)COC(=O)c1ccccc1O (stereo unspecified),inactive
8,CCc1nccnc1C,inactive
9,CC(=O)Nc1ccc2c(c1)Cc1cc(NC(C)=O)ccc1-2,inactive
10,Cc1cccc(OCCOc2cccc(C)c2)c1,inactive
11,Cc1ccc([N+](=O)[O-])cc1S(=O)(=O)O,inactive
12,COC(=O)c1cc(Cl)ccc1[N+](=O)[O-],inactive
13,Cc1oncc1C(=O)Nc1ccc(C(F)(F)F)cc1,inactive
14,CC(C)c1ccc2cc(C(C)C)ccc2c1,inactive
15,C=CC(=O)OCCOC(=O)C=C,inactive
16,CCCCCCCCCCCCCOP(=O)(O)O,inactive

# Test system: not listed separately
# Test: ATG_FoxO_CIS: Attagene CIS-FACTORIAL HepG2 Assay for human Forkhead box O (FoxO) (AID 2282943)
# Conditions: HepG2 Attagene cis-reporter, FoxO element, mRNA; actives raise or lower the signal
# Outline: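 Transfected HepG2 reporter cells exposed to test chemical for 24 h; reporter RNA measured by reverse transcription, PCR and fluorescent capillary electrophoresis; curves fitted for increases and decreases against DMSO.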
SMILES,outcome,AC50
C=C(C)C(=O)OCCO,inactive,
C1=Cc2ccccc2C1,inactive,
CCOC(=O)CC,inactive,
CCC(=O)Oc1ccc(/C(CC)=C(\CC)c2ccc(OC(=O)CC)cc2)cc1,inactive,
CO[Si](CCC1CCC2OC2C1)(OC)OC (stereo unspecified),inactive,
CCCCCC/C=C\CCCCCCCC(=O)O,inactive,
Cc1cc(=O)n(-c2ccccc2)n1C,inactive,
FC(F)(F)C(=NOCC1OCCO1)c1ccc(Cl)cc1,inactive,
CCOC(=O)N1CCC(=C2c3ccc(Cl)cc3CCc3cccnc32)CC1,inactive,
COc1cc(C)ccc1C(C)C,inactive,
CCCCCCCOC(=O)CCC,inactive,
Cc1ccc(C(C)c2ccc(C)c(C)c2)cc1C,inactive,
O=C(/C=C/C=C/c1ccc2c(c1)OCO2)N1CCCCC1,inactive,
CC(C)=CCC[C@H](C)CCO,inactive,
O=C1CCCCCCCCCCC(=O)OCCO1,inactive,
COCC(C)N (stereo unspecified),inactive,
CC(=O)[C@@]1(O)CC[C@H]2[C@@H]3C[C@H](C)C4=CC(=O)C=C[C@]4(C)[C@@]3(F)[C@@H](O)C[C@@]21C,inactive,
CC(C)CC(O)Cc1ccccc1 (stereo unspecified),inactive,
CCCCOCCOC(=O)COc1nc(Cl)c(Cl)cc1Cl,inactive,
COC(=O)/C=C\C(=O)O,inactive,

SMILES,outcome,AC50
C=C[Si](OC(C)=O)(OC(C)=O)OC(C)=O,inactive,
Cc1c(C)c([N+](=O)[O-])c(C(C)(C)C)c([N+](=O)[O-])c1C,inactive,
O=[N+]([O-])C1(Br)COCOC1,inactive,
CC(C)=CC1CC(C)CCO1 (stereo unspecified),inactive,
Nc1ccc(-c2ccc(F)cc2)cc1,inactive,
FC(F)=C(F)OC(F)(F)C(F)(F)C(F)(F)F,inactive,
CCCOC(=O)CCCCC(=O)OCCC,inactive,
OCCN(CCO)c1ccccc1,inactive,
O=C(O)c1cc(Cl)cc([N+](=O)[O-])c1Cl,inactive,
CCCCC(CC)COC(=O)c1ccccc1O (stereo unspecified),inactive,
CCc1nccnc1C,inactive,
CC(=O)Nc1ccc2c(c1)Cc1cc(NC(C)=O)ccc1-2,inactive,
OCCCS,inactive,
Cc1cccc(OCCOc2cccc(C)c2)c1,inactive,
Cc1ccc([N+](=O)[O-])cc1S(=O)(=O)O,,153 µM (active)
COC(=O)c1cc(Cl)ccc1[N+](=O)[O-],inactive,
Cc1oncc1C(=O)Nc1ccc(C(F)(F)F)cc1,inactive,
CC(C)c1ccc2cc(C(C)C)ccc2c1,inactive,
C=CC(=O)OCCOC(=O)C=C,inactive,
CCCCCCCCCCCCCOP(=O)(O)O,inactive,
